Measurements from PubChem BioAssay AID687020 (Broad Institute, 2013).
About 100 (7.1%) of roughly 1,400 compounds were called active. The rule behind the calls is not given here. A selection follows. Potency and affinity values are given separately.

Experiment: viability loss in Vero cells – cell-based, plate reader, cherry-pick samples, cytotoxicity control, dose response (AID 687020);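 note: compounds incubated with cells for three days before luminescence read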
Details: series mostly up to 19.5 µM; activity change, negative = toxicity: at the top concentration

Compound	activity change, negative = toxicity
COc1ccc(C(C)NC(=O)c2ccccc2Cl)cc1OC (centres undefined)	1.27% (inactive)
CCS(=O)(=O)Nc1ccc(C(=O)NCCSc2ccccc2)cc1	-8.4% (inactive)
COc1ccccc1N(CC(=O)N1CCCC1)S(=O)(=O)c1ccc(C)cc1	-2.96% (inactive)
COc1ccc(OC)c(-c2cc(C(=O)NC3CCCC3)c3ccccc3n2)c1	-9.23% (inactive)
COc1ccc(C(=O)N2CCN(C3CCCCC3)CC2)cc1OC	-10.2% (inactive)
Cc1cc(N2CCN(C)CC2)n2nc(-c3ccc(Cl)cc3)nc2n1	-1.64% (inactive)
COc1ccc(-c2nc(NCCCN(C)C)c3ccccc3n2)cc1	-20.6% (inactive)
COc1ccc2nc(NN=Cc3cccc(C)n3)cc(C)c2c1	-10.1% (inactive)
C[C@@H]1CCCCO[C@@H](CN(C)Cc2ccc(C(=O)O)cc2)[C@H](C)CN([C@H](C)CO)C(=O)c2cc(NC(=O)c3ccccc3)ccc2O1	-7.9% (inactive)
C[C@@H]1CN([C@H](C)CO)C(=O)c2cc(NC(=O)c3ccccc3)ccc2O[C@@H](C)CCCCO[C@@H]1CN(C)Cc1ccc(C(=O)O)cc1	-0.937% (inactive)
Cc1ccc(CN(C)c2ccc(S(=O)(=O)N3CCCC3)cn2)cc1	-3.39% (inactive)
COc1cc(C(=O)NCc2cccc(Cl)c2)ccc1OCC(=O)N1CCOCC1	2.08% (inactive)
COc1ccc(C(=O)NCCOc2cccc(Oc3ccccc3)c2)cc1OC	-17.2% (inactive)
O=C(C[C@@H]1CC[C@@H]2[C@H](COC[C@H](O)CN2Cc2cccc(Cl)c2)O1)N1CCOCC1	-2.6% (inactive)
COC(=O)C1=C(C)N(Cc2cccc(C(F)(F)F)c2)C(=NCC2CC2)NC1c1ccc(F)cc1 (centres undefined)	-0.751% (inactive)
C[C@@H]1CN([C@@H](C)CO)C(=O)c2cc(NS(=O)(=O)c3ccc(F)cc3)ccc2O[C@@H](C)CCCCO[C@@H]1CN(C)C(=O)CCCN(C)C	-2.95% (inactive)
CCOC(=O)Nc1ccc(N2CCOCC2)c(S(=O)(=O)N2CCOCC2)c1	-7.3% (inactive)
CCCCN1C[C@H](Cc2ccccc2)[C@@H](CC(=O)Nc2ccccc2)C1=O	-6.93% (inactive)
O=C(CC1NCCN(Cc2ccccc2)C1=O)Nc1ccccc1 (centres undefined)	-3.62% (inactive)
Cc1ccc(S(=O)(=O)N(c2nc(NC(C)C)nc(NC(C)C)n2)n2cnnc2)cc1	-22% (inactive)
C=CCOc1ccccc1OCC(O)CNC(C)C (centres undefined)	4.09% (inactive)
N#C[C@@H]1[C@H](c2ccc(C#Cc3ccccc3F)cc2)[C@H](CO)N1C(=O)C1CCC1	-7.04% (inactive)
CC(C)CCn1c2ccccc2c2cc(CC(N)=O)ccc21	-9.09% (inactive)
CC1(Cc2cccc(F)c2)C(=O)Nc2ccc(-c3cccnc3)cc21 (centres undefined)	2.56% (inactive)
COc1cc(OC)cc(C(=O)Nc2ccc3nc4n(c(=O)c3c2)CCCC4)c1	-1.48% (inactive)

Compound	activity change, negative = toxicity
O=C(Nc1ccc2nc3n(c(=O)c2c1)CCCC3)c1ccccc1F	-0.515% (inactive)
CC(C)(C)c1ccc(C(=O)Nc2ccc3c(c2)C(=O)NC3=O)cc1	-3.44% (inactive)
CC(NC(=O)c1ccccc1)C(=O)OCn1nnc2ccccc2c1=O (centres undefined)	2.95% (inactive)
CCCc1nc2ccccc2n1C(C)C(=O)NC(C)(C)C (centres undefined)	-9.03% (inactive)
Cc1cc(C)cc(NC(=O)Cn2nnc(C(=O)NCc3cccs3)c2N)c1	-0.976% (inactive)
CN(C)CCCN1c2ccccc2Sc2ccc3ccccc3c21	-27.7% (inactive)
CC(C)NC(=O)Nc1ccc2c(c1)C(=O)N([C@H](C)CO)C[C@H](C)[C@H](CN(C)CC1CC1)OCCCC[C@@H](C)O2	-0.509% (inactive)
CCCN1[C@H](C(=O)NCC(F)(F)F)[C@@H](CO)[C@@H]2Cn3c(ccc(-c4ccccc4)c3=O)[C@@H]21	-4.76% (inactive)
CCOC(=O)c1ccc(NC(=O)c2nc[nH]c2C(=O)NC[C@H](C)O)cc1	-3.85% (inactive)
C[C@H](CO)N1C[C@H](C)[C@@H](CN(C)S(C)(=O)=O)Oc2ccc(NC(=O)Nc3ccccc3)cc2C1=O	-2.06% (inactive)
CCN(C)C1CN(Cc2cn(Cc3ccccc3)nn2)S(=O)(=O)C1 (centres undefined)	2.96% (inactive)
Cc1ccc(Cn2cc(CN3CC(N4CCSCC4)CS3(=O)=O)nn2)cc1 (centres undefined)	-18.6% (inactive)
COc1ccc(-c2cnc3n2CCCCC3)cc1	-10.8% (inactive)
CC(=O)N1CCN(C(=O)COC(=O)COc2c(C)cc(C)cc2C)CC1	-0.176% (inactive)
COc1cccc(NC(=O)CN(C)C(=O)Cc2ccc3c(c2)OCCO3)c1	-3.6% (inactive)
Cc1ccc(S(=O)(=O)N2CCOCC2)cc1NC(=O)CN(C)CC(=O)Nc1cccc(F)c1	-8.86% (inactive)
COC(=O)c1cn(C(=O)c2ccc(OC)c(OC)c2)c2ccccc12	-6.84% (inactive)
COc1ccc(COC(=O)C2=C(C)NC(=O)NC2c2ccccc2F)cc1 (centres undefined)	-12.5% (inactive)
CC(C)C[C@@H](COc1ccccc1)N1CCN(CCc2ccccc2)CCC1=O	-23.9% (inactive)
CCN(CC)C(=O)C1CCN(Cc2ccc(OCc3ccccc3)cc2)CC1	-30.8% (inactive)
N#CC[C@H](c1ccccc1)N1CCN(Cc2ccccc2)CCC1=O	-10% (inactive)
CCCN1CCC(=O)N([C@H](CSc2ccccc2)Cc2ccccc2)CC1	-25.2% (inactive)
Cc1noc(C)c1NC(=O)Nc1ccc2c(c1)CC(=O)N([C@@H](C)CO)C[C@H](C)[C@@H](CN(C)C(=O)Nc1ccccc1)O2	6.21% (inactive)
CCOc1ccc2[nH]cc(S(=O)(=O)c3ccc(C)cc3)c(=O)c2c1	-24.2% (inactive)
O=C(Oc1ccccc1)c1ccccc1C(=O)Oc1ccccc1	-7.5% (inactive)

Compound	activity change, negative = toxicity
COc1ccc(NC(=O)c2cc3ccccc3cc2O)cc1	6.74% (inactive)
COc1ccc(N2CCN(CC(O)COc3ccc(F)cc3)CC2)cc1 (centres undefined)	-1.99% (inactive)
Clc1cc(Br)ccc1OCCCn1ccnc1	-4.92% (inactive)
Clc1cc(Br)ccc1OCCOCCN1CCCC1	-12.9% (inactive)
N#CCc1ccc(NC(=O)c2cc(S(=O)(=O)N3CCOCC3)ccc2Cl)cc1	4.07% (inactive)
COc1ccc(-c2cc(N3C(=O)Nc4ccccc4N3O)n[nH]2)cc1OC	-3.7% (inactive)
CCNC(=O)N(C)C[C@H]1N[C@@](CC)(C(=O)OC)[C@H]2C(=O)N(Cc3ccccc3)C(=O)[C@@H]12	3.78% (inactive)
Cc1ccccc1N1Cc2ccccc2C1=O	-17.1% (inactive)
CN1CCN(S(=O)(=O)c2cccs2)CC1	-29.2% (inactive)
O=C(NCc1ccc(Cl)c(Cl)c1)c1cc(C2CCCCN2C(=O)OCCF)on1 (centres undefined)	-31.1% (inactive)
COC(=O)N1CCCCC1c1cc(C(=O)Nc2ccccc2Cl)no1 (centres undefined)	-0.256% (inactive)
Cc1ccc(F)cc1C(=O)N1CCCCC1c1cc(C(=O)NC(C)C)no1 (centres undefined)	-4.27% (inactive)
COc1ccc(S(=O)(=O)N2CCCCC2c2cc(C(=O)Nc3ccccc3)no2)cc1 (centres undefined)	-19.9% (inactive)
Cc1ccc(NC(=O)C2CCN(S(C)(=O)=O)CC2)cc1Cl	-5.63% (inactive)
C[C@H](NC(=O)[C@H]1[C@H](CO)[C@H]2Cn3c(cccc3=O)[C@@H]1N2Cc1cccnc1)c1ccccc1	-1.47% [at 21 µM] (inactive)
CC(C)(C(=O)N1CCC1(C)C(=O)Nc1ccccc1Br)c1ccccc1 (centres undefined)	-3.5% (inactive)
Cc1c(C(=O)NCc2ccc(C#N)cc2)sc(=O)n1Cc1ccccn1	-13.9% (inactive)
COc1ccc2oc(C(=O)OC(C)C(=O)N3CCC(C)CC3)c(C)c2c1 (centres undefined)	0.402% (inactive)
Cc1ccc2oc(C(=O)N(Cc3ccncc3)CC3CCCO3)c(C)c2c1 (centres undefined)	-16.3% (inactive)
Cc1ccc(S(=O)(=O)Nc2ccc(O)c3ncccc23)cc1	-6.4% (inactive)
COCCNC(=O)C1CCC(CNS(=O)(=O)c2ccc(F)cc2)CC1 (centres undefined)	-5.15% (inactive)
CCCC(=O)Nc1ccc2nn(-c3ccc(OC)cc3)nc2c1	-10.6% (inactive)
COc1cc(C(=O)OCCCN2CCOCC2)cc(OC)c1OC	-18.3% (inactive)
CCN(CC)S(=O)(=O)c1cccc(C(=O)NCC2(N3CCOCC3)CCCCC2)c1	-17.2% (inactive)
CC(C)C[C@@H](CN1C(=O)C(=O)NC[C@@H]1CC(C)C)NC(=O)Cc1ccccc1	4.94% (inactive)

Compound	activity change, negative = toxicity
CCNC(=O)C[C@H]1CC[C@H]2[C@@H](COC[C@H](O)CN2Cc2ccc(Cl)c(Cl)c2)O1	-2.49% (inactive)
C=Cc1ccc(Cn2c(C)c(C(=O)NCc3cccc(C(F)(F)F)c3)sc2=O)cc1	-26.8% (inactive)
Cc1cccc(C)c1NC(=O)C1(C)CSCC(=O)N1Cc1cccc(C(F)(F)F)c1 (centres undefined)	-8.41% (inactive)
CC(=O)Nc1ccc(OCCCN2CCC(C(O)(c3ccccc3)c3ccccc3)CC2)cc1	10.1% (inactive)
O=C(Nc1ccc(F)cc1)C1CCCN(S(=O)(=O)c2ccc3[nH]c(=O)ccc3c2)C1 (centres undefined)	-8.71% (inactive)
Cc1ccc(NC(=O)C2(c3cccs3)CCOCC2)cc1C	-2.5% (inactive)
Cc1ccc(NC(=O)CN2CCC(NC(=O)c3cccc(F)c3)CC2)cc1C	-3.05% (inactive)
Nc1nc2c(ncn2[C@@H]2O[C@H](CNCc3ccc(F)c(N4CCOCC4)c3)[C@@H](O)[C@H]2O)c(=O)[nH]1	2.14% (inactive)
CC1(c2nnnn2Cc2ccccc2)CCC(=O)N1CCCn1ccnc1 (centres undefined)	-8.16% (inactive)
COc1ccc(NC(=O)CN(C)C(=O)CC2CCCC2)cc1	0.376% (inactive)
COC(=O)c1c(-c2ccc(OC)cc2)sc2cc3c(cc12)OCO3	-14.3% (inactive)
CC1CCN(C(=O)COC(=O)CNC(=O)c2ccccc2F)CC1	0.091% (inactive)
Nc1sc(-c2ccccc2)cc1C(=O)NCCN1CCOCC1	0.888% (inactive)
COc1ccc(-c2nc(CN3CCC(C(=O)N4CCOCC4)CC3)c(C)o2)c(OC)c1	-7.68% (inactive)
O=C(NCC1CCCCC1)[C@H]1[C@H](CO)[C@H]2Cn3c(cccc3=O)[C@@H]1N2CCc1ccccc1	-0.486% (inactive)
O=C(c1cccnc1)N1CC2(C1)[C@H](c1ccccc1)[C@@H](CO)N2Cc1ccccc1	7.05% [at 21 µM] (inactive)
CN(C)CC#Cc1ccc([C@H]2[C@@H](CO)N(C(=O)C3CCC3)[C@H]2C#N)cc1	3.64% (inactive)
COC(=O)[C@H]1CN(C(=O)c2ccccc2)C(=O)N1	-14.5% (inactive)
COc1cc2cc(CCCOC(=O)CCCC(=O)O)oc(=O)c2cc1OC	-0.875% (inactive)
O=C(CCNC(=O)OCC1c2ccccc2-c2ccccc21)NOCc1ccccc1	-6.13% (inactive)
Cc1cccc(C)c1OCC(=O)NNC(=O)CCCn1c(=O)oc2ccccc21	-12.1% (inactive)
CC(=O)NCCC(=O)Nc1cc(S(=O)(=O)N2CCCCC2)ccc1N1CCN(C)CC1	-11.7% (inactive)
C[C@@H]1CCCCO[C@@H](CN(C)C(=O)Cc2ccccc2)[C@H](C)CN([C@H](C)CO)C(=O)c2cc(NS(=O)(=O)c3ccc(Cl)cc3)ccc2O1	1.92% (inactive)
CN(C)c1ccc2c(c1)[C@H]1C[C@@H](CC(=O)NCc3ccc(Oc4ccccc4)cc3)O[C@H](CO)[C@H]1O2	-2.12% (inactive)
